Shown are actives, neighbours in structure and some others; about 5.5% of the full set was active somewhere.
CBFb RUNX1 block – inhibitors of human CBF-beta and RUNX1 interaction; Potency, µM (series often up to 59.8 µM), for inactives: at the highest dose activity, negative = inhibition, usual class: inhibitors; Q01196+Q13951; 230,000 tested, under 10 active; AlphaScreen CBFb-His/RUNX1-biotin binding, biochemical; also: % of control where 0% means no effect
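His-tagged CBF-beta and biotinylated RUNX1 (30 nM each) were premixed 20 min at room temperature, exposed to compound for 15 min, then given nickel-chelate and streptavidin AlphaScreen beads (50 ng each). After 90 min, AlphaScreen signal was read.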
RORg inh – blocks mouse ROR gamma transcriptional activity; Potency, µM (top dose mostly 53.6 µM), for the others: at the highest dose activity change, negative = inhibition, hits mostly inhibitors; P51450; actives 5.4% (n = 310,000); Drosophila S2 Gal4-RORgamma UAS-luciferase reporter, 20 h; AID 2551; also: potency is read from the fitted curve at half-maximal effect; % is scaled to controls: 0 for no effect and ±100 for the full control effect; nearly all actives have a fitted effect of over 60% in size
Target sequence (P51450 whole entry, looked up, the tested form may be a part): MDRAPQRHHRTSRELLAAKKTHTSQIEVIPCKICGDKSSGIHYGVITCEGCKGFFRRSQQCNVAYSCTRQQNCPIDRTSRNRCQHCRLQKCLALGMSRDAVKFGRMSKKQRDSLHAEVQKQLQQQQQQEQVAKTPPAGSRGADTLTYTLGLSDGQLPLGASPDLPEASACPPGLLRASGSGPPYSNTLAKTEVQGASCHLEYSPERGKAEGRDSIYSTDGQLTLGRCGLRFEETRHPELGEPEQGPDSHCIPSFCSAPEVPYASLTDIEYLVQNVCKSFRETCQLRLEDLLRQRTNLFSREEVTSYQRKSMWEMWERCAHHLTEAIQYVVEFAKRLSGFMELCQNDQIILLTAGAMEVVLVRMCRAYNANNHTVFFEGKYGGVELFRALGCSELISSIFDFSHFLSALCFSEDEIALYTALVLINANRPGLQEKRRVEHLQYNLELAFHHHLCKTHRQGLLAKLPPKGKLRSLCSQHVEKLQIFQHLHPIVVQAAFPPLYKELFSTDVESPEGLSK
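Drosophila Schneider cells stably carrying a metallothionein-driven Gal4 DBD–ROR gamma fusion and a UAS-Photinus luciferase reporter were exposed to compound for 1 hr, then induced with copper sulfate (700 uM final) for 20 hr at ambient temperature before luminescence reading.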
MBNL1 CUG block – inhibitors of human MBNL1 binding to CUG repeat RNA. Q9NR56. TR-FRET MBNL1-His/biotin-(CUG)12 binding, 665/545 ratio. Potency, µM (series often up to 57.5 µM), inactives show at the top dose activity change, negative = inhibition, usual class: inhibitors. AID 2675. actives 0.036% (n = 280,000); active = well fitted inhibition curve with a large enough effect in the signal ratio, with a control signal flat, not every such curve was filed as active; inconclusive = small, poorly fitted or top-dose-only effect, or effect the other way, or a change in a side signal; inactive = no such curve, though single readings can be large or run the other way; the % refers to the signal ratio; also: potency is read from the fitted curve at half-maximal effect; % is scaled to controls: 0 for no effect and ±100 for the full control effect
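Compound titration spanned 92 nM–58 uM against the MBNL1-His/biotin-(CUG)12 complex. After 60 min at room temperature with 5 nM streptavidin-XL665 and 0.055 ng/ul terbium anti-His, ratiometric 665/545 nm emission (Ex 340 nm) normalized to controls.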
CtBP-E1A inh – CtBP/E1A binding inhibition | AlphaScreen GST-E1A/His-CtBP binding, 1536-well; hits give low values | activity change, % (test concentration not listed) | actives 0.49% (n = 340,000) | AID 651724; in the data active = activity change below about -65%; inconclusive = mostly about -30% to -63%; also: % is scaled to controls: 0 for no effect and ±100 for the full control effect
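Homogeneous bead-based format: GST-tagged E1A captured on glutathione donor beads, His-tagged CtBP on nickel acceptor beads; compounds precede bead addition by 2 h at 37 °C.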
VP16 counter – inhibits Gal4-VP16 luciferase reporter, ROR gamma counter-screen | AID 2546 | Potency, µM (top dose mostly 53.6 µM), for the others: at the highest dose activity, negative = inhibition, hits mostly inhibitors | actives 3.5% (n = 310,000) | Drosophila S2 Gal4-VP16 UAS-luciferase, luminescence, 20 h;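 also: Gal4-VP16 expression switched on by copper sulfate through the metallothionein promoter; potency is read from the fitted curve at half-maximal effect; % is scaled to controls: 0 for no effect and ±100 for the full control effect; nearly all actives have a fitted effect of over 50% in size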
Six1-Eya2 blk – blocks human Six1 binding to Eya2 | AlphaScreen GST-Six1/His-Eya2 binding, biochemical; hits give low values | activity change, % (no concentration beside the values) | actives 0.56% (n = 360,000); in the data active = activity change below about -65%; inconclusive = mostly about -30% to -63%; also: % is scaled to controls: 0 for no effect and ±100 for the full control effect
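AlphaScreen luminescence read after one hour at 37 °C in darkness. Pin-transferred compounds met GST-Six1 and His-Eya2 protein (5X stock 250 nM/500 nM) plus glutathione donor and Ni-chelate acceptor beads (5X, 50 ug/mL).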
* marks the source's active call; other numbers are inactive results; ? = inconclusive; / = no result given; [ ] = dose if it differs, or a comment. Unless noted, calls follow the shape of the dose curve; as a rule, active = well fitted curve in the direction sought with a large enough effect; inconclusive = small, poorly fitted or top-dose-only effect, or another doubt; inactive = no such curve, though single readings can be large; an effect the other way counts as inactive or inconclusive.

SMILES | CBFb RUNX1 block | RORg inh | MBNL1 CUG block | CtBP-E1A inh | VP16 counter | Six1-Eya2 blk
Cc1cc(C)c2c(=O)n(CC(=O)Nc3ccc(Cl)cc3)sc2n1 | 5.7% | ? | 5.9% | -6.6 | 12.6µM* | -1.8
COc1cc(NC(=O)Cn2cnc(S(=O)(=O)N3CCC(C)CC3)c2)cc(OC)c1OC | / | 16.5% | -5.8% | -24.9 | -4.7% | -10.4
O=C(NN=Cc1cccc2ccccc12)C1CC1 | / | / | / | -1.8 | / | -7.1
Cc1cc(C(=O)COC(=O)c2ccc3c(c2)OCO3)c(C)n1Cc1cccs1 | -18.1% | 9.8% | -4.2% | -6.5 | -14.4% | -7.8
CC(C)(C)CC(=O)NC(=S)N1CCCCCC1 | 5.1% | 7.94µM* | -2.9% | 19.2 | ? | 3.0
CCN(CC)c1ccc(CNc2nc3ccccc3n2CCN2CCCCC2)cc1 | -28.6% | 8.91µM* | -15.8% | ? | ? | ?
O=[N+]([O-])c1cc(S(=O)(=O)N2CCCC2)ccc1O | -1.2% | 5.1% | 0.2% | 26.4 | 2.6% | 1.0
Cn1c(C(C#N)C(=O)Cc2cccc3ccccc23)nc2ccccc21 (stereo unspecified) | 0.0% | 0.794µM* | -5.2% | 0.3 | ? | 6.1
COc1ccc(C(CCNCc2ccc(OC(C)C)cc2)C(C)C)cc1 (stereo unspecified) | 9.6% | 12.6µM* | / | 8.2 | ? | 4.0
Cc1[nH]c(N=Nc2ccccc2)nc1N=Nc1ccccc1 | / | -22.8% | ? | -66.0* | -18.4% | ?
O=C(c1ccc2c(c1)OCO2)N1CCc2ccccc21 | / | 22.6% | -8.5% | 5.0 | ? | 3.9
Cc1cc(C)c2cc3c(N)c(C(=O)N4CCOCC4)sc3nc2c1 | 0.6% | -1.7% | ? | 0.0 | ? | -0.3
CCOC(=O)N1CCN(C(=S)NC(=O)c2cc(Br)ccc2Cl)CC1 | 10.5% | 0.891µM* | -0.6% | -2.4 | 5.01µM* | 3.1
CN1CC(=O)N(C)c2ncn(Cc3ccccc3)c2C1=O | 5.2% | 4.47µM* | -4.9% | 2.5 | -7.6%[0.365 µM] | 11.9
S=C(NCCc1ccccn1)Nc1ccc(Cl)cc1 | 3.8% | 6.31µM* | ? | -4.2 | ? | -2.9
NC(=S)NS(=O)(=O)c1ccc(N)cc1 | / | 8.7% | / | / | -0.7% | /
O=C(NNc1ncc(C(F)(F)F)cc1Cl)c1c(Cl)cccc1Cl | 0.5% | 0.891µM* | -10.1% | 1.0 | 2.82µM* | -0.1
COc1ccc2nc(Nc3sc4c(c3C(N)=O)CCCC4)sc2c1 | -9.3% | 1.41µM* | 35.5% | -20.3 | 3.55µM* | -21.7
CCC(NC(=S)NC1CCCCC1)c1ccc(C(C)C)cc1 (stereo unspecified) | / | 1.78µM* | -6.0% | / | 2.51µM* | /
COc1ccccc1/C=C/c1ccc2cccc(O)c2n1 | / | 3.98µM* | 23.0% | 0.6 | ? | -6.8
COc1cccc([C@H]2Oc3ccc(OC)cc3/C(=N\OC[C@@H](O)[C@@H]3O[C@@H]4OC(C)(C)O[C@@H]4[C@H]3O)[C@@H]2O)c1 | 8.6%[13.1 µM] | 2.1%[10 µM] | / | / | 28.9%[10 µM] | /
O=S(=O)(CCN1CCOCC1)c1ccc(Cl)cc1 | / | / | / | -11.0 | / | -5.7
COc1ccc(NC(=S)Nc2ncccc2C)cc1OC | -0.5% | 6.31µM* | -4.4% | 1.7 | ? | -3.7
COc1cccc(C(C(=O)NC2CCCC2)N(CC2CCCO2)C(=O)Cc2cccs2)c1 (stereo unspecified) | 3.0% | -0.6% | 0.0% | 8.3 | ? | 1.5
CC1(C)C(O)=C(c2nc3ccccc3[nH]2)C(=N)N1c1ccccc1 | -1.4% | 1.78µM* | 3.0% | -2.3 | 11.2µM* | -0.2
SMILES | CBFb RUNX1 block | RORg inh | MBNL1 CUG block | CtBP-E1A inh | VP16 counter | Six1-Eya2 blk
N#CCc1nc2n(n1)Cc1ccccc1-2 | -5.4% | 0.9% | -14.2% | -11.3 | -6.0% | -2.9
CCCN(C(=O)CCc1ccc(OC)cc1)c1c(N)n(Cc2ccccc2)c(=O)[nH]c1=O | / | / | / | 1.5 | / | 3.9
Clc1ccccc1OCCCCn1ccnc1 | 1.9% | 4.2%[0.365 µM] | 4.0% | -1.1 | / | -2.4
CCOC(=O)CSc1ccc(-c2nc3cc(C)c(C)cc3[nH]2)cn1 | -4.7% | 17.8µM* | 45.4% | 0.9 | ? | -17.0
C=CCNC(=S)/N=c1/scc(C)n1C | 1.2% | ? | -6.3% | 0.9 | -0.8% | 0.1
Nc1c(S(=O)(=O)c2ccccc2)cnc2c(-c3ccc(F)cc3)cnn12 | 4.7% | 4.47µM* | -11.6% | -4.3 | 10µM* | 3.7
CCc1cccc(C)c1NC(=O)CCCSc1nc2ccccc2s1 | 2.5% | 11.6% | 22.0% | -1.4 | -2.3% | 2.0
O=C(Cc1ccccc1)N[C@H](c1ccccc1)P(=O)(O)CO | 3.4% | 2.82µM* | -3.0% | 7.8 | -4.4% | 0.1
O=C(CN1CC(=O)Oc2ccccc21)OCC(=O)c1ccc(F)cc1 | ? | ? | -1.3% | ? | -22.2% | -75.2*
COc1cc(CNn2c(C)n[nH]c2=S)cc(Cl)c1OCc1ccccc1 | -5.1% | 7.94µM* | -0.9% | 7.9 | -14.6% | -8.8
S=C(c1ccc(Br)cc1)N1CCCC1 | / | -14.3% | -3.7% | 3.0 | 1.8% | -7.8
CN(C)/C=N/C(=S)Nc1ccc(Cl)cc1Cl | -7.7% | 12.6µM* | -7.9% | 24.3 | 4.8%[10 µM] | 18.3
O=C(c1ccc2c(c1)C(=O)N(CCCO)C2=O)c1ccc2c(c1)C(=O)N(CCCO)C2=O | 6.5% | -9.4% | ? | 1.2 | 4.9% | -3.2
O=C(NC(=S)Nc1ccccc1N1CCCC1)c1ccccc1[N+](=O)[O-] | ? | 2.82µM* | -13.5% | -19.5 | 3.98µM* | ?
COc1ccc2c(c1)CCc1sc(NC(=O)c3ccco3)nc1-2 | -1.7% | -20.3% | -6.7% | -12.5 | -0.9% | -17.6
Cc1cc(C)nc(SSc2nc(C)cc(C)n2)n1 | / | 5.62µM* | -6.7% | 0.9 | 6.31µM* | -2.7
Cc1cccc2sc(NNC(=O)c3ccc(S(=O)(=O)N4CCCC(C)C4)cc3)nc12 (stereo unspecified) | 1.1%[2.36 µM] | 3.55µM* | 21.9% | -7.1 | 3.16µM* | -0.1
O=C(O)Cn1c(C(=O)Nc2nc(-c3ccccc3Cl)cs2)cc2ccccc21 | 7.9% | 18.5% | / | / | 8.5% | /
CSc1ncc(Cl)c(C(=O)Nc2nnc(SC/C=C/c3ccccc3)s2)n1 | -1.7% | 1.7% | -8.4% | -23.5 | -14.3% | -10.8
Cc1ccccc1NC(=S)NNC(=O)c1cccnc1 | -3.7% | 6.31µM* | 4.7% | 3.2 | 15.8µM* | -5.9
Cc1ccc(S(=O)(=O)CCC(=O)OCC(=O)c2cc(C)ccc2C)cc1 | / | / | / | 1.4 | / | 5.8
Cc1cc(C(=O)N/N=C/c2cc(Cl)cc([N+](=O)[O-])c2O)c2ccccc2n1 | 3.9% | 1.58µM* | ? | -90.9* | 11.2µM* | -88.7*
COc1cc(/C=C2\SC(=S)N(NC(=O)c3ccc(O)cc3)C2=O)ccc1O | / | 11.2µM* | ? | -24.2 | ? | -28.1

Bioassay records (PubChem)
